High-throughput results: PubChem, National Center for Advancing Translational Sciences (NCATS)
SW480 rereplic – A quantitative high throughput screen for small molecules that induce DNA re-replication in SW480 colon adenocarcinoma cells. hit rate 1.8% among 340,000. AID 624297, 2012. Potency, µM (highest dose often 46.1 µM), inactives show top-dose re-replication activation, hits mostly activators. SW480 DNA re-replication, Hoechst DNA content imaging, 48 h; note: % of control where 0% means no effect; nearly all actives have a fitted effect of over 55% in size
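Compounds, transferred as 23 nL by pin tool, were incubated with cells for 48 hr; DNA content per nucleus was then quantified by Hoechst staining and fluorescence plate imaging.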
KB-3-1 tox – qHTS assay for MDR1-selective chemotherapeutics: Primary screen using the parental adenocarcinoma cell KB-3-1; KB-3-1 viability, CellTiter-Glo ATP luminescence, 72 h; AID 1347075, 2019; hit rate 1.4% among 400,000; Potency, µM (top dose mostly 46.1 µM), usual class: cytotoxic; note: % is set by controls: 0 for no effect and ±100 for the full control effect; nearly all actives have a fitted effect of over 60% in size
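Cytotoxicity in the drug-sensitive parental line KB-3-1 was scored as loss of CellTiter-Glo luminescence following 72 h incubation with compound. Values come from curve fitting of normalized concentration-response data.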
HT1080 IDH1KD tx – qHTS for induction of synthetic lethality in tumor cells producing 2HG: qHTS for the HT-1080-IDH1KD cell line; HT-1080 IDH1 knockdown viability, ATP luminescence, 48 h; Potency, µM (doses to about 46.1 µM), for inactives: top-dose activity, negative = toxicity, most hits filed as cytotoxic; hit rate 2% among 360,000; AID 686971, 2013;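 note: 0% = DMSO wells and -100% = cell-free medium wells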
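Assay cells: HT-1080 with IDH1 knockdown, 750 per well, RPMI/5% FBS. Exposure: 48 h at 37 °C following 2 h pre-incubation. Read: CellTiter-Glo luminescence; fitted concentration-response, curve class assigned.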
HT1080NT lethal – qHTS for induction of synthetic lethality in tumor cells producing 2HG: qHTS for the HT-1080-NT fibrosarcoma cell line; HT-1080-NT fibrosarcoma viability, CellTiter-Glo ATP luminescence, 48 h; Potency, µM (titrated, usually from 46.1 µM), inactives show top-dose activity, negative = less viability, hits mostly cytotoxic; hit rate 1.6% among 360,000; AID 686970, 2013;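 note: NT is the 2HG producing partner of a matched IDH1 knockdown line; 0% = DMSO-treated cells and -100% = media-only wells without cells; nearly all actives have a fitted effect of over 55% in size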
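HT-1080-NT; 750 cells/well; 5% FBS RPMI; 48 h compound, 37 degrees C; CellTiter-Glo luminescence; curve fitting and curve-class assignment.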
KB-V1 MDR tox – qHTS assay for MDR1-selective chemotherapeutics: Primary screen using the drug-selected MDR subline cells KB-V1; KB-V1 MDR cells viability, CellTiter-Glo, 72 h; Potency, µM (doses to about 46.1 µM), usual class: cytotoxic; hit rate 3.4% among 400,000; AID 1347076, 2019; note: % is set by controls: 0 for no effect and ±100 for the full control effect; nearly all actives have a fitted effect of over 60% in size
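KB-V1 MDR subline cells in DMEM (phenol-red free, 10% FBS) exposed to compounds in qHTS concentration series for 72 h at 37 degrees C. Viability read by CellTiter-Glo luminescence; concentration-effect curves fitted after normalization and correction.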
MCF10A rereplic – A quantitative high throughput screen for small molecules that induce DNA re-replication in MCF 10a normal breast cells | hit rate 2.9% among 350,000 | MCF 10A DNA re-replication, Hoechst nuclear intensity, 48 h | Potency, µM (doses to about 46.1 µM), without a hit: at the top dose activity, positive = re-replication, usual class: activators; note: % of control where 0% means no effect; nearly all actives have a fitted effect of over 50% in size
Starred values were filed as active, the others as inactive; i = inactive; ? = inconclusive; . = not tested or not shown; [ ] = dose if it differs, or a comment. This is a sample that favours compounds with a hit; in the whole collection about 7.9% have one here. Calls come from the whole dose curve; as a rule, active = well fitted curve in the direction sought with a large enough effect; inconclusive = small, poorly fitted or top-dose-only effect, or another doubt; inactive = no such curve, though single readings can be large; an effect the other way counts as inactive or inconclusive. Potency is the fitted concentration of half-maximal effect.

SMILES | SW480 rereplic | KB-3-1 tox | HT1080 IDH1KD tx | HT1080NT lethal | KB-V1 MDR tox | MCF10A rereplic
CCc1ccc2nc(Nc3nc(COC)cc(=O)[nH]3)nc(C)c2c1 | 0% | i | 17% | 4% | 21µM* | 13%
CN1Cc2c(N3CCOCC3)nc3sc(C#N)c(N)c3c2CC1(C)C | -11% | i | 1% | 7% | i | 12%
COC(=O)CC1(c2ccc(OC)cc2)C(=O)c2ccccc2C1=O | 20% | i | ? | ? | ? | 86%
Nc1ccc2c(c1)C(=O)C(=O)c1ccccc1-2 | 3.7µM* | 2.9µM* | ? | 4.6µM* | 4.6µM* | ?
O=C(CNC(=O)[C@@H]1Cc2ccccc2CN1)Nc1ccc2c(c1)OCO2 | 10% | i | -2% | -5% | ? | ?
O=c1[nH]c(CCC2CCCC2)nc2ccccc12 | -60% | i | 0% | 0% | 16µM* | -44%
COc1ccccc1-n1c(SCC(=O)NC2CCCCC2)nc2c(c1=O)SCC2 | -11% | i | 2% | 2% | i | 7%
CC(C)(C)NC(=O)CN(Cc1cccs1)C(=O)c1csnn1 | -12% | i | -1% | 17% | i | 1%
CCc1cc2c(=O)n(Cc3ccco3)c(SCc3c(C)noc3C)nc2s1 | 2.6µM* | 5.8µM* | 15µM* | ? | 2.9µM* | 3.3µM*
Cc1cc(SC(C)C(=O)Nc2ncc(Cl)cc2Cl)nc2ccccc12 (stereo not given) | -3% | i | -5% | 0% | 18µM* | ?
CN(C)c1ccc(S(=O)(=O)NCC(=O)NCCOc2ccccc2F)cc1[N+](=O)[O-] | ? | i | -4% | -4% | i | -2%
O=C(CN1CCN(c2cccc(Cl)c2)CC1)NC1CCCc2ccccc21 (stereo not given) | 1% | i | -14% | ? | i | 21µM*
O=C1OCCN1C(=O)[C@H]1[C@H](c2ccc(F)cc2)C(c2ccc(F)cc2)=NN1c1ccccc1 | 18µM* | i | -16% | -13% | i | 5.8µM*
CC1(c2ccc(OCC#N)cc2)C=C(c2ccc(OCC#N)cc2)n2nc(C(F)(F)F)nc2N1 (stereo not given) | ? | ? | ? | -2% | ? | 18µM*
Cn1c(=O)c2c(nc(Br)n2CCc2ccccc2)n(C)c1=O | -8% | i | 1%[9.24 µM] | -5% | 16µM* | 12%
COC(=O)c1sccc1NC(=O)c1csc(C)c1 | 22% | i | ? | -22% | 16µM* | -11%
O=C(NC1CCCN(Cc2ccc(Cl)cc2)C1)c1cnc2ccccn2c1=O (stereo not given) | 1% | . | -17% | -6% | . | 11%
COc1cc(NC(=O)c2cccnc2Sc2ccc(Cl)cc2)cc(OC)c1OC | 5% | i | -11% | -12% | 5.2µM* | 10%
Cc1sc2ncnc(NCc3cccs3)c2c1C | -1% | ? | -17% | -16% | 2.6µM* | 9%
COc1cc(SC)ccc1C(=O)Nc1ccncc1 | -87% | i | -3% | 12% | ? | 0%
O=C1N=C(N2CCN(c3cccc4ccccc34)CC2)S/C1=C/c1cccs1 | 1% | i | 0% | -2% | i | -21%
CCC1=C(OC(=O)N(CC)CC)N2C(=O)OC(=NCCc3c[nH]c4ccccc34)[C@]2(C)[C@H]2C1=CC[C@H]1C(=O)NC(=O)[C@H]12 | 27% | i | 3% | 0% | i | 2%
O=C(Cc1c[nH]c2ccccc12)NCc1ccc(Cl)cc1 | 2% | i | 2% | 0% | i | ?
Cc1ccc(-c2cc(-c3cccc(F)c3)n[nH]2)c(O)c1 | 9% | i | ? | ? | i | ?
